Screening data (PubChem BioAssay)
HTT ATP protect – qHTS Multiplex Assay to Identify Dual Action Probes in a Cell Model of Huntington: Cytoprotection (ATP) | PC12 HTT-Q103 induced, cytoprotection, ATP luminescence, 40 h | 230,000 compounds, 0.14% hits | Potency, µM (titrated, usually from 56.4 µM), most hits filed as activators; further: nearly all actives have a fitted effect of over 45% in size
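PC12 cells with ecdysone-inducible HTT exon 1 Q103-GFP, induced with 100 nM tebufenozide and co-treated with library compounds in a dose series (1536-well, 1500 cells/well). Cytoprotection read as ATP content by ATPlite luminescence.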
HttQ103 aggreg – qHTS Multiplex Assay to Identify Dual Action Probes in a Cell Model of Huntington: Aggregate Formation (GFP); PC12 HttQ103-GFP aggregates, Acumen cytometry, 40 h; Potency, µM (highest dose often 46.1 µM), most hits filed as inhibitors; 220,000 compounds, 1.1% hits; further: nearly all actives have a fitted effect of over 60% in size
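Steps: seed 1500 PC12 HTTQ103-GFP cells/well; add tebufenozide, 100 nM final; add compound titration; add ATPLite reagent; quantify GFP aggregates by laser scanning cytometry.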
TGFb inhibitor – qHTS for Inhibitors of TGF-b | Potency, µM (series often up to 46.1 µM), actives largely listed as inhibitors | HepG2 CAGA-GFP TGF-b/SMAD3 reporter, GFP fluorescence, 18 h; TGF-beta stimulated, 500 pg/mL final | 410,000 compounds, 1.2% hits; further: nearly all actives have a fitted effect of over 65% in size
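Inhibition was scored as loss of TGF-beta-induced (500 pg/mL final, 18 hours, 37 degrees C) GFP in HEPG2 cells carrying a CAGA-GFP reporter, in DMEM with 1% FBS. Well GFP was summed per cell; Activity was normalised to unstimulated and stimulated DMSO wells, then concentration-response fitting.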
S2 tox – Viability Counterscreen for Primary qHTS for Inhibitors of ATXN expression; S2 cells (HEK-293 line with an ATXN2-luciferase reporter) viability, CellTiter-Fluor protease fluorescence, 24 h; Potency, µM (titrated, usually from 56.7 µM), usual class: cytotoxic; 400,000 compounds, 0.49% hits; AID 651635, 2014; further: nearly all actives have a fitted effect of over 40% in size
HepG2 tox – qHTS for Inhibitors of TGF-b: Cytotox Counterscreen | AID 588856, 2011 | 410,000 compounds, 0.76% hits | HepG2 CAGA-GFP viability, ATP luminescence, 18 h | Potency, µM (top dose mostly 46.1 µM), actives largely listed as cytotoxic
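CellTiter-Glo luminescence gave cytotoxicity after 18 hours at 37 degrees C. The cells were HepG2 CAGA-GFP in 1% FBS DMEM, stimulated with 500 pg/mL TGF-beta after compound addition. %Activity was normalised to no-cell wells (complete cell-killing) and DMSO (no toxicity), and curves were fitted and classified.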
ATXN2 expr inh – Primary qHTS for Inhibitors of ATXN expression | AID 1745845, 2022 | Potency, µM (series often up to 57 µM), hits mostly inhibitors | HEK-293 ATXN2-luciferase reporter, luminescence, 24 h | 360,000 compounds, 0.72% hits; further: nearly all actives have a fitted effect of over 55% in size
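ATXN2-luciferase reporter cells (luciferase flanked by upstream and downstream ATXN2 gene portions) were treated 24 h at 37 °C with compounds at up to 57 uM. SteadyGlo luminescence gave expression; GF-AFC fluorescence gave viability.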
A number is an active result; - = inactive; ? = inconclusive; . = no result shown; ! = repeats disagree; [ ] = remark or other dose. A selection: hits, their analogues and other compounds. The true share with any hit is near 2.8%. The call rests on the fitted dose curve; in most records, active means well fitted curve in the direction sought with a large enough effect; inconclusive means small, poorly fitted or top-dose-only effect, or another doubt; inactive means no such curve, though single readings can be large; an effect the other way counts as inactive or inconclusive.

SMILES | HTT ATP protect | HttQ103 aggreg | TGFb inhibitor | S2 tox | HepG2 tox | ATXN2 expr inh
CN(Cc1nc(-c2cccnc2)no1)S(=O)(=O)c1ccc2ccccc2c1 | - | - | - | - | - | -
Cc1cc(-c2ccc(S(=O)(=O)Nc3ccc(Cl)cc3C)cc2)on1 | . | . | 13µM | . | - | .
CS(=O)(=O)c1ccc2nc(NC(=O)c3ccc(NS(=O)(=O)c4ccc(F)c(F)c4)cc3)sc2c1 | -[10 µM] | -[9.22 µM] | ? | - | - | .
CC(C)(C)n1nnnc1C(c1ccc(C(F)(F)F)cc1)N(Cc1ccc(F)cc1)Cc1ccco1 (stereo unspecified) | -[10 µM] | 16µM | - | - | - | -
O=C(/C=C\c1ccc(O)c(O)c1)O[C@H]1C[C@@](O)(C(=O)O)C[C@H](O)[C@@H]1O | - | . | . | . | . | .
CC(=O)Nc1ccc(C(=O)Nc2ccc3c(c2)N(C2CCCC2)C(=O)c2ccccc2S3)cc1 | . | . | - | ? | - | -
CCOc1ccc(-c2cn3c(n2)sc2cc(C(=O)NCCCN4CCCCCC4)ccc23)cc1 | . | . | ? | . | 11µM | ?
COc1cc(-c2cnc3c(NC=O)cc(-c4cccc(NC(C)=O)c4)cn23)cc(OC)c1OC | . | . | ? | - | - | -
COC(=O)c1c(NC(=O)C(C)(C)C)sc2c1C(C(=O)OC)CC2 (stereo unspecified) | - | - | - | - | - | -
Cc1c(NC(=O)c2ccco2)cccc1-c1nc2cccnc2s1 | -[10 µM] | 10µM | - | - | - | -
COc1ccccc1/C=C1\S/C(=N/NC(=O)c2cccc(Br)c2)NC1=O | - | 10µM | - | - | - | -
O=C1c2[nH]nc(-c3ccccc3O)c2C(c2cccc(O)c2)N1Cc1ccncc1 (stereo unspecified) | . | . | ? | - | - | -
CC[N+]1=C(C)C(C)(C)c2cc(C)ccc21 | - | 2.5µM | ? | ? | - | ?
CCCCCCN1C[C@H](n2cc(C3CC3)nn2)[C@@H](O)C[C@@H]1c1ccc(OC)cc1 | . | . | ? | 25µM | - | ?
CC(C(O)c1ccc(O)cc1)N1CCC(Cc2ccccc2)CC1 (stereo unspecified) | 5µM! | - | - | - | - | -
COc1ccc(C(NC(=O)C2CCN(CCOc3ccc(Cl)cc3Cl)CC2)c2ccccn2)cc1 (stereo unspecified) | . | . | ? | ? | - | ?
CCOC(=O)c1cnc2sc3c(n2c1=O)CCCC3 | -[10 µM] | 8.9µM | - | - | - | -
CCCOc1ccc2c(c1)CC[C@@H]1[C@@H]2CC[C@]2(C)C(OC)CC[C@@H]12 (stereo partly specified) | . | . | . | - | . | -
CC(C)(C)c1ccc(S(=O)(=O)/N=C2\C=C(NS(=O)(=O)c3ccccc3)C(=O)c3ccccc32)cc1 | . | . | ? | ? | - | -
O=C(NNC(=O)c1cccnc1SCc1cccc([N+](=O)[O-])c1)c1ccccn1 | -[10 µM] | ? | ? | - | - | 7.9µM
CCCC[C@H]1C2=C3[C@@H](CC(C(=O)OC)=C[C@@H](C(=O)OC)[C@H]3C(C)(C)C2=O)n2c(=O)n(C)c(=O)n21 | . | . | - | . | - | .
CCOC(=O)C1=C(CC)Nc2ccccc2N/C1=N\S(=O)(=O)c1cc(Br)ccc1Br | - | 18µM | ? | - | - | -[11.3 µM]
Cc1ccc(-n2c(O)c(/C=N/NC(=O)C3COc4ccccc4O3)c3ccccc3c2=O)cc1 (stereo unspecified) | . | ? | ? | - | - | ?
NC(=O)N/N=C/c1c(O)ccc2oc3c(c12)CCCC3 | -[10 µM] | -[9.22 µM] | 10µM | - | - | ?
CCOC(=O)[C@H](CCc1ccccc1)N[C@@H](C)C(=O)N1CCCC1C(=O)O (stereo partly specified) | . | . | . | . | . | -
SMILES | HTT ATP protect | HttQ103 aggreg | TGFb inhibitor | S2 tox | HepG2 tox | ATXN2 expr inh
CC1C/C(=C/c2ccccn2)C(=O)/C(=C/c2ccccn2)C1 (stereo unspecified) | . | ? | 1.26µM | . | - | ?
CCCC(c1nnnn1Cc1ccc2c(c1)OCO2)N1CCC(C(N)=O)CC1 (stereo unspecified) | -[10 µM] | -[9.22 µM] | - | - | 20µM | -
C=CCOC(/C=C/c1ccccc1)CC (stereo unspecified) | . | . | ? | . | - | .
O=C1Cc2cc(CCN3CCN(c4nsc5ccccc45)CC3)c(Cl)cc2N1 | . | . | . | 35µM | . | ?
N#CCCN(Cc1ccccc1)C(C(=O)NC1CCCCC1)C1CC1 (stereo unspecified) | . | . | - | - | - | -
S=C(NCCCc1cnc[nH]1)NCCCN(CCc1ccc(Cl)cc1)c1ccc(Br)cn1 | . | . | ? | . | 10µM | .
CC1=NN(c2ccccc2)C(=O)/C1=C\C=C\c1ccccc1 | -[10 µM] | -[9.22 µM] | 8.9µM | ? | - | ?
O=C(C[n+]1ccccc1)c1cccc([N+](=O)[O-])c1 | . | . | - | . | - | .
O=C(Nc1ccc(N2CCCCC2)c(Cl)c1)c1ccc(N2CCOCC2)c([N+](=O)[O-])c1 | - | 11µM | ? | ? | - | ?
CCNS(=O)(=O)c1ccc(C)cc1 | - | . | . | . | . | .
COc1ccc(NC(=O)c2ccco2)cc1NC(=O)c1cccnc1 | -[0.074 µM] | 3.2µM | - | - | - | -
CC(C)C(=O)Nc1ccc(/C=C2\C=Cc3ccccc32)cc1 | . | . | - | . | - | .
Cc1ccc(S(=O)(=O)Nc2ccc(-c3csc(-c4ccccc4)n3)cc2)cc1 | -[10 µM] | - | ? | ? | 13µM | -
O=[N+]([O-])/C=C\c1ccc(N2CCCC2)c(F)c1 | - | ? | 11µM | ? | - | ?
O=C(C=Cc1ccccc1F)c1ccccc1 | . | . | 11.2µM | . | - | ?
Nc1c(C(=O)N/N=C/c2ccc(Cl)cc2)cnn1-c1ccccc1 | -[10 µM] | -[9.22 µM] | - | - | - | -
O=C(NCc1nc2ccccc2[nH]1)C1=C[C@@H](c2ccc(Br)cc2)C[C@@H](OCc2ccc(CO)cc2)O1 | -[10 µM] | -[9.22 µM] | 13µM | ? | - | -
COc1ccc(N2C(=O)[C@@H]3C[C@H]2CN3Cc2cccn2-c2ccccn2)cc1Cl | . | . | . | - | . | .
C=CCc1ccccc1OCC(O)CN1CCN(CCN2C(=O)c3cccc4cccc(c34)C2=O)CC1 (stereo unspecified) | -[10 µM] | - | 14µM | ? | - | 28µM
CCN1CCc2c(C#N)c(N3CCCCC3)nc(NCc3ccccc3)c2C1 | - | - | 22µM | ? | 13µM | -
COc1ccc(CN2CCOc3ccc(CN4CCC(O)(c5cccnc5)CC4)cc3C2)cc1OC | . | . | . | - | . | .
COc1cccc(CN2CCC3(CC2)c2ccccc2[C@@H](NC(=O)c2ccccc2)[C@@H]3O)c1O | . | . | . | - | . | .
